Compounds with a hit are over-represented: about 3.9% of the library has one in this group of screens.
BRCA1 expr up: BRCA1 expression activation; MCF7-BRCA1-FFLuc reporter, luminescence, 48 h; response scale: scaled: vehicle 0%, 10 µM genistein 100%; Potency, µM (highest dose often 46.1 µM), without a hit: at the highest dose activation, usual class: activators; 380,000 tested, 1.1% active; also: nearly all actives have a fitted effect of over 80% in size
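Luminescence from a BRCA1-driven firefly luciferase in MCF7 cells was the read-out, taken 15 min after substrate addition following 48 h compound exposure at 37 °C. Data were normalized to a 10 microM genistein control and DMSO vehicle.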
Tb PFK block: T. brucei PFK enzyme inhibition. O15648. T. brucei PFK, ADP-Glo luminescence. Potency, µM (top dose mostly 57.5 µM), for the others: top-dose activity, negative = inhibition, usual class: inhibitors. 330,000 tested, 0.17% active;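 also: 0% = uninhibited 1x PFK enzyme wells and -100% = no-enzyme wells; nearly all actives have a fitted effect of over 60% in size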
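ADP-Glo luminescence quantified ADP after 45 min at room temperature, with 1.25 nM T. brucei PFK, 0.1 mM ATP and 0.5 mM fructose-6-phosphate in pH 8.0 TEA buffer. qHTS titrations up to 57 µM; curves classified by quality.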
VDR inh: blocks the human vitamin D receptor; 400,000 tested, 0.93% active; AID 504847; VDR-SRC2-3 peptide fluorescence polarization, 2 h; Potency, µM, inactives show max response, negative = inhibition, hits mostly inhibitors; also: % is scaled to controls: 0 for no effect and ±100 for the full control effect
Target sequence (P11473 whole entry, looked up): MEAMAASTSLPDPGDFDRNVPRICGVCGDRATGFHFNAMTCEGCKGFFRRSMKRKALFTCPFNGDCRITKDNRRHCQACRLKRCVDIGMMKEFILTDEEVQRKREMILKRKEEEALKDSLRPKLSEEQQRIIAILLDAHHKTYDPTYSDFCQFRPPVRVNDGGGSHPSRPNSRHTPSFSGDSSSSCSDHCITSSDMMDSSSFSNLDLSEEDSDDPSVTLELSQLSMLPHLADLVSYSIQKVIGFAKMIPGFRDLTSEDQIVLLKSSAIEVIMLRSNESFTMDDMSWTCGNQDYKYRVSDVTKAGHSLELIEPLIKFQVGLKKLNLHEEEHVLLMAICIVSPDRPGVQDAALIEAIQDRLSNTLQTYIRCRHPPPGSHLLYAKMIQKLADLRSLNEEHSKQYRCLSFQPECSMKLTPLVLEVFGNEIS
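After 23 nl compound addition and a short centrifugation, plates sat for 2 hours at ambient temperature; polarization of fluorescence then indicated loss of VDR binding to peptide SRC2-3.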
PLK1 PBD block: PLK1 (human) polo-box domain binding inhibition. P53350. Plk1 PBD binding of FITC phosphopeptide, fluorescence polarization. Potency, µM, for inactives: max response, negative = inhibition, usual class: inhibitors. 360,000 tested, 2.8% active. AID 720504; also: series mostly up to about 57 µM; % is scaled to controls: 0 for no effect and ±100 for the full control effect; nearly all actives have a fitted effect of over 65% in size
* = called active by the depositor; ? = inconclusive; . = no result given; ! = repeats disagree. Calls follow the shape of the dose curve; as a rule, active = well fitted curve in the direction sought with a large enough effect; inconclusive = small, poorly fitted or top-dose-only effect, or another doubt; inactive = no such curve, though single readings can be large; an effect the other way counts as inactive or inconclusive. Potency is read from the fitted curve at half-maximal effect.

SMILES	BRCA1 expr up	Tb PFK block	VDR inh	PLK1 PBD block
COc1ccc(-c2cccc3c2NC(=O)C3=O)cc1OC	4%	13%	?	27µM*
CC1(C)CN=c2s/c(=C\c3ccc(Cl)cc3)c(=O)n2C1	-6%	-2%	-26%	4.7µM*
N#CC1=C(S)N(c2ccc(F)cc2)C(c2cccs2)NC1=O (centres undefined)	-2%	-4%	?	-16%
Cc1ccc(C)c(NC(=O)CSc2nc3nc(-c4cccs4)cc(C(F)(F)F)c3c(=O)[nH]2)c1	-42%	0%	-11%	21µM*
O=C1c2ccccc2C(=O)N1CCCc1nc(-c2ccccn2)no1	0%	-8%	-18%	30µM*
O=C1C2=C(S[C@@H]3O[C@H](CO)[C@@H](O)[C@H](O)[C@H]3O2)C(=O)c2ccccc21	.	.	35µM*	.
Oc1ccc(Cl)cc1C1=NNC(c2cccs2)C1 (centres undefined)	-2%	0%	?	15µM*
CSC1=NCCN1C(=O)c1ccc(S(=O)(=O)N(C)C)cc1	-7%	2%	-21%	27µM*
COc1cccc2cc(C(=O)NCc3ccco3)c(=O)oc12	-3%	3%	4%	-17%
CS(=O)(=O)c1ncc(N(Cc2ccco2)Cc2cccs2)c(C(=O)Nc2ccccc2F)n1	.	.	-11%	.
CC(OC(=O)c1cc(O)c2ccccc2c1O)C(=O)Nc1ccc(C(N)=O)cc1 (centres undefined)	7%	0%	?	6.7µM*
COc1ccc(/C=C2\OC(=O)c3c(OC)cccc32)cc1OC	10µM*	1%	11%	-3%
Cc1cccc(C)c1-n1nnnc1C1(C)CCC(=O)N1CCCn1ccnc1 (centres undefined)	5%	.	.	-13%
O=C(O)Cc1cccc(OCCCN(Cc2cccc(C(F)(F)F)c2Cl)CC(c2ccccc2)c2ccccc2)c1	.	.	40µM*	.
CCCCCOC(=O)CSc1nc2sc3c(c2c(=O)n1Cc1ccccc1)CC(C)(CC)OC3 (centres undefined)	.	.	-3%	.
COC(=O)CC1(C(=O)OC)Nc2cc(Cl)c(Cl)cc2S(=O)(=O)N1O (centres undefined)	2%	.	.	9.5µM*
Cn1c(NC(=O)CCC2CCCCC2)cc(=O)n(C)c1=O	2.2µM*	1%	2%	-5%
CCN(CC)S(=O)(=O)c1cc(NC(=O)c2ccc(Br)s2)ccc1C	0%	-1%	?	19µM*
O=C(Nc1ccc(C(F)(F)F)cc1)c1ccccc1Br	82%	2%	-1%	24µM*
C=CCN=c1scc(-c2ccco2)n1/N=C/c1ccc(O)c(O)c1O	64%	1%	-12%	7.5µM*
Cc1ccc(O)c(C(=O)c2cnn(-c3ccccc3)c2)c1	58%	1%	?	3.4µM*
C[C@@H]1CCCCO[C@@H](CN(C)C(=O)Nc2ccccc2)[C@@H](C)CN([C@H](C)CO)C(=O)c2cc(N(C)C)ccc2O1	-4%	.	.	-19%
COC(=O)c1c(N2C(=O)CC(Sc3ccccc3C(=O)O)C2=O)sc2c1CCCC2 (centres undefined)	-7%	1%	-4%	24µM*
COc1ccc(-c2nc3cnc(Oc4cccc(Cl)c4)nc3n(C3CC3)c2=O)cc1	.	.	7%	.
Cc1ccc2nc(NCc3ccccc3)c(C=NCc3ccccc3)c(=O)n2c1	13µM*	-4%	6%	-7%
SMILES	BRCA1 expr up	Tb PFK block	VDR inh	PLK1 PBD block
Cc1ccc(C2NNC(=O)C2NC(=O)c2ccccc2)cc1 (centres undefined)	11µM*	-2%	4%	-26%
CCSc1nnc(NC(=O)C2CCCN(S(=O)(=O)c3cnc[nH]3)C2)s1 (centres undefined)	-5%	2%	-4%	30µM*
COc1ccc(/C=C2/Sc3ccc(C(=O)N4CCOCC4)cc3NC2=O)cc1OC	18%	3%	-8%	27µM*
CC(=O)c1cccc(NC(=S)NC(=O)c2ccc(C)cc2)c1	7.9µM*	3%	7%	-1%
NC(=O)SCC(=O)Nc1ccc(Cl)cc1	0%	?	28µM*	-17%
CC(OC(=O)c1ccccc1C(=O)N(C)c1ccccc1)C(=O)Nc1ccc(C(N)=O)cc1 (centres undefined)	-11%	0%	-4%	-8%
CCc1ccc(NC(=O)CC2C(=O)N(c3ccc(Cl)cc3)C(=O)N2C2CCCC2)cc1 (centres undefined)	-32%	.	9%	.
Cc1ccccc1CNC(=O)c1sc2ncnc(N(C)C3CCCCC3)c2c1C	.	.	16%	.
C[C@]12c3[nH]c4ccc(Cl)cc4c3CCN1C(=O)[C@@H](CC(=O)NCCN1CCOCC1)C[C@@H]2C(=O)N1CCCCC1	-10%	1%	-5%	5%
O=C(O)c1ccc(N2CC3CC(C2)c2cccc(=O)n2C3)c(NC(=S)Nc2ccc(Cl)cc2Cl)c1 (centres undefined)	-10%	-11%	?	12µM*
Cc1cccc(NC(=O)CCC(=O)OCc2ccc(Br)cc2)c1	-10%	-3%	-14%	4%
COc1ccc(C(=O)c2oc3ccccc3c2NC(=O)c2cc(=O)c3ccc(C)cc3o2)cc1Cl	.	.	-7%	.
Cc1ccc(NC(=S)c2ccccc2)cc1	1.3µM*	-4%	-3%	-5%
COC(=O)c1cc(NC(=O)Cn2nc(-c3ccc(C)c(C)c3)ccc2=O)cc(C(=O)OC)c1	.	.	11%	.
CC1(C)CC(N2CCN(c3ccccc3)CC2)=CC(=[N+]2CCCC2)C1	-85%	-4%	0%	3%
O=C(NCCc1ccccc1)C(=O)NCC1CCCO1 (centres undefined)	13µM*	0%	-6%	-1%
COc1cc(NC(=O)COC(=O)CNC(=O)c2ccc(C)s2)cc(OC)c1	18%	-9%	-12%	24µM*
CN1CCC(=O)N([C@H](CN=[N+]=[N-])Cc2ccccc2)CC1	0%	1%	-13%	-19%
COc1ccc(OCc2cc(C(=O)NC(C)Cc3cnccn3)no2)c(Cl)c1 (centres undefined)	11µM*	-2%	19%	-3%
CC1(C)CC(=O)C([C@H]2C3=C(CC(C)(C)CC3=O)Oc3ccccc32)C(=O)C1	.	.	7%	.
CCOc1ccc(CCNC(=O)CCCc2nnc3n(CCCOC)c(=O)c4sccc4n23)cc1	.	.	0%	.
N#Cc1cccc(-c2nc(Nc3ccccc3)c3ccccc3n2)c1	.	.	-4%	.
CC(=O)c1ccc(N2C(=O)C3C(C2=O)C(C(=O)c2ccc(Cl)cc2)N2CCCC32)cc1 (centres undefined)	-38%	0%	-17%	11µM*
CCN(CC)c1ccc2c(-c3ccc(S(=O)(=O)O)cc3S(=O)(=O)[O-])c3ccc(=[N+](CC)CC)cc-3oc2c1	-48%	-3%	40µM*	6.7µM*
Nn1c(Nc2ccccc2)nc2ccccc21	10µM*	-1%	-7%	-2%
Cc1ccc(S(=O)(=O)CCC(=O)N2CCN(c3ccc([N+](=O)[O-])cc3)CC2)cc1	-14%	2%	25µM*	-12%
COc1ccc(C(=O)N2c3ccccc3C(=O)OC2c2ccc3c(c2)OCO3)cc1 (centres undefined)	11µM*	-2%	-23%	?
Nc1nnc(CSCc2ccc(F)cc2)s1	36%	-2%	-18%	19µM*
COc1ccccc1/C=C/C(=O)c1ccc(Cl)cc1	-66%	-1%	?	-12%
O=C(OCc1nc2scc(-c3ccccc3)c2c(=O)[nH]1)c1ccco1	-3%	-5%	-9%	-1%

Source: PubChem BioAssay
